From PubChem
D2 ag-1: activates the human D2 dopamine receptor; actives 0.084% (n = 360,000); DiscoveRx PathHunter D2 beta-arrestin, luminescence, 90 min; 100% = 57 uM dopamine signal; AID 624465; activation, % (no concentration beside the values); in the data active means activation above about 40%; inconclusive means between about 15% and that limit
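DiscoveRx PathHunter D2 beta-arrestin cells (2,100/well) attached overnight, then compound-stimulated 90 min at 37 C in HBSS/10 mM HEPES/0.1% Tween-20 buffer; beta-galactosidase complementation read by luminescence after 1 h at ambient temperature. Dopamine 57 uM final (EC100) as control.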
D2 ag-2: D2 dopamine receptor (human) agonism. HEK293 T-REx D2 cells, calcium flux agonist mode. actives 0.53% (n = 340,000). P14416. activation, % at 2 µM;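 active means activation over 3 SD above normal in the single-dose calcium agonist read, cut at about 30% in these data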; further: 0% is about no effect
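Calcium-flux readout, 1 cycle/sec over 180 s following compound pin transfer, in inducible HEK293 Trex D2 cells (force-coupled); dopamine controls included. Positive calcium responses during this window marked compounds as potential agonists.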
D2 antag: antagonists of human D2 dopamine receptor | P14416 | HEK293 TREx D2 cells, calcium flux, dopamine EC80 | inhibition, % at 10 µM | actives 2% (n = 340,000) | AID 485344; in the data active means inhibition above about 30%; inactive means below that, where a call was filed; further: 0% is about no effect
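Dopamine at EC80 is the agonist stimulus; test compounds precede it by 180 s. Calcium flux read kinetically in a force-coupled, inducible HEK293 T-REx D2 cell line.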
D2 PAM-1: positive allosteric modulators of human D2 dopamine receptor; P14416; DiscoveRx D2 beta-arrestin cells, luminescence, 90 min; 100% = 57 uM dopamine signal; potentiation, % (test concentration not listed); actives 0.23% (n = 360,000); in the data active means potentiation above about 50%; inconclusive means mostly about 30% to 49%
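PathHunter D2 cells, attached overnight at 37 deg C, received compound in DMSO plus dopamine at EC20 (50 nM final) for 90 min at 37 deg C. Beta-arrestin recruitment was read as luminescence after 1 h with detection reagent at ambient temperature.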
D2 PAM-2: positive allosteric modulators of human D2 dopamine receptor; P14416; HEK293 T-REx D2, calcium flux, EC20 dopamine potentiation; potentiation, % at 10 µM; actives 0.34% (n = 340,000); AID 485347;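 active means potentiation over 3 SD above the plate norm, cut at about 30% in these data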; further: 0% is about no effect
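Potentiation of an EC20 dopamine calcium response is measured in a force-coupled, tetracycline-inducible Hek293 Trex D2 line. Compound-only kinetic reads over 180 s flag agonists before dopamine addition.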
D3 arrestin ag: D3 receptor agonism confirmed, beta-arrestin readout; DiscoveRx D3 beta-arrestin cells, luminescence, 90 min; shares compounds with D2 ag-2; actives 4% (n = 2,300); Potency, µM (highest dose often 76.9 µM), for inactives: at the top dose activation, usual class: activators;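 further: potency means the concentration at half of the fitted maximal effect; 100% = dopamine control response; nearly all actives have a fitted effect of over 70% in size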
Target sequence (P35462 whole entry, looked up): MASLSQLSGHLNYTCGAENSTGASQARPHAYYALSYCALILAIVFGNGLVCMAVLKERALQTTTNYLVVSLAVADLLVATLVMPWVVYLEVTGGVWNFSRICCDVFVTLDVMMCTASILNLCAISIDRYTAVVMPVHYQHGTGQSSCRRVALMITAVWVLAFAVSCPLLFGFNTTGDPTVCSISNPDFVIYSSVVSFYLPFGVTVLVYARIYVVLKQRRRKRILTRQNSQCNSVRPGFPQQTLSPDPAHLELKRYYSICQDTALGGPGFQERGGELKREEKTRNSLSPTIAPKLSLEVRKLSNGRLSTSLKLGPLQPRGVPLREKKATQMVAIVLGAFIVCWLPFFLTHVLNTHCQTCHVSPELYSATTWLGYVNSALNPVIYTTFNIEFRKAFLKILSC
D2 ag-3: D2 receptor agonism, beta-arrestin counterscreen. shares compounds with D2 ag-2. DiscoveRx PathHunter D2 beta-arrestin, luminescence, 90 min; response scale: percent relative to full dopamine signal. Potency, µM (titrated, usually from 76.9 µM), for inactives: at the highest dose activation, actives largely listed as activators. actives 5.9% (n = 2,300); further: potency means the concentration at half of the fitted maximal effect; % of control where 0% means no effect; nearly all actives have a fitted effect of over 70% in size
The depositor's hits bear a star; ? = inconclusive; . = no result shown; ! = not confirmed by another sample. An excerpt weighted towards active compounds, which were near 2.4% of everything screened. Unless noted, the call rests on the fitted dose curve; in most records, active means well fitted activation curve with a large enough effect; inconclusive means small, poorly fitted or top-dose-only effect; inactive means flat fitted curve, though single readings scatter.

SMILES	D2 ag-1	D2 ag-2	D2 antag	D2 PAM-1	D2 PAM-2	D3 arrestin ag	D2 ag-3
COc1ccc(/C=C/C(=O)N2CCN(c3ccccn3)CC2)cc1OC	3	16	-11	-2	3	13%	7%
O=C(O)CCC(=O)NCc1c(Cl)cccc1Sc1ccc(Cl)cc1	-4	-3	2	-4	-3	.	.
O=C(c1ccco1)N1CC2(CC(c3ccc(Cl)cc3)=NO2)CN1Cc1ccc(Br)cc1 (stereo unspecified)	-2	.	.	7	.	.	.
OC(COCC1COc2ccccc2O1)CN1CCN(c2ccccn2)CC1 (stereo unspecified)	45*!	77*	83*	25	-23	?	?
C/C=C\C=C/C(=O)Nc1cccc(C2=NOC3(C2)C[C@@H](C(N)=O)N(C(=O)C2(C)CC2)C3)c1 (stereo partly specified)	-1	0	-1	-5	4	.	.
Cc1occc1-c1nnc(SCC(=O)Nc2nc3ccccc3s2)o1	6	45*	-19	-2	-22	-4%	-2%
Cc1cc(OCC(=O)Nc2ncn[nH]2)ccc1Cl	0	0	-24	-6	7	-6%	-6%
O=C(O)c1ccc(/C=C2\SC(=S)N(Nc3ccccc3)C2=O)cc1	-14	3	6	-3	7	?	2%
COc1ccc(NS(=O)(=O)c2ccc3c(c2)NC(=O)CO3)c(OC)c1	-2	-2	-12	-10	9	.	.
O=C(CCN1CCN(c2ccccc2F)CC1)Nc1ccc(F)cc1	3	14	88*	-75	-16	?	7%
O=C(NCc1ccco1)c1sc(=S)n2c1[nH]c(=O)c1ccccc12	-4	10	6	-8	4	-14%	-8%
COc1ccc(NC(=O)C(=O)NCCN2CCN(C(=O)c3cccs3)CC2)cc1	1	14	44*	-18	6	?	7%
CCN(Cc1ccncc1)C(=O)c1ccccc1NS(=O)(=O)c1ccc(Br)cc1	-4	.	.	-12	-4	0%	1%
O=C(CN1CCc2[nH]c3ccccc3c2C1)N1CCCCC1	-2	1	23	-29	-12	.	.
Cc1nnsc1C(=O)Nc1ccc(S(=O)(=O)N2CCCCC2)cc1	4	1	4	-10	-2	.	.
COc1ccc(S(=O)(=O)N(CCc2ccccc2)CC(=O)NCc2ccc(C)cc2)cc1	.	1	.	.	-2	.	.
CCC(C)N(CCNC(=O)c1ccc2c(c1)NC(=O)c1ccccc1S2)C1CCCCC1 (stereo unspecified)	-6	.	.	-32	-28	-11%	-3%
COc1ccc(CC(=O)Nc2ccc(S(=O)(=O)Nc3nccs3)cc2)cc1	-3	0	25	-1	-3	.	.
CCOC(=O)c1c(-c2ccc(Cl)cc2)csc1NC(=O)CNCc1ccco1	-1	51*	18	-6	-26	-4%	-1%
Cc1ccc(NC(=O)c2ncn(CCCN3CCN(Cc4cccc5ccccc45)CC3)n2)cc1C	2	.	.	.	.	.	.
CCOC(=O)[C@H]1[C@H]2COc3ccc(Cl)cc3[C@@H]2N2C(=O)CN(C)C(=O)[C@@]12C	-3	0	-8	-10	-18	-3%	-3%
CCCn1ccc2c(OCC(=O)Nc3ccc(OC)c(OC)c3)cccc2c1=O	.	0	.	.	-2	.	.
Cc1cc(Cl)ccc1NC(=O)CCS(=O)(=O)c1cc2c(cc1C)NC(=O)CO2	.	-1	.	.	-9	.	.
Cc1cccc(Oc2ccc(NC(=O)CCC(=O)OCC(=O)c3ccc(Br)cc3)cc2)c1C	.	-1	.	.	-4	.	.
